Assay [1] is described as follows: NCI Yeast Anticancer Drug Screen. Data for the rad50 strain (AID 155).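 Further: 0% = growth of vehicle-only cultures of the same strain.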 Conditions: S. cerevisiae rad50 strain growth inhibition; at 50.0 µM; hits give high values. In outline:
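A DNA repair-deficient yeast mutant serves as the test organism; compound-induced growth inhibition is calculated against vehicle-treated cells.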

Assay [2] is described as follows: NCI Yeast Anticancer Drug Screen. Data for the mec2-1 strain (AID 157). Conditions: S. cerevisiae mec2-1 strain, at 50.0 µM, hits give high values. In outline:
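Test agents were screened against the mec2-1 yeast strain, with defined DNA repair or cell cycle alteration. Growth was scored as inhibition against vehicle-only controls.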

Assay [3] in a line: NCI Yeast Anticancer Drug Screen. Data for the sgs1 mgt1 strain (AID 161).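 Further: 0% = growth of cultures given vehicle only.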 The note with it: S. cerevisiae sgs1 mgt1 strain, at 50.0 µM, hits give high values. The method in brief:
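Genetically altered yeast, compound exposure, growth inhibition relative to vehicle.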

Assay [4] is described as follows: NCI Yeast Anticancer Drug Screen. Data for the cln2 rad14 strain (AID 165).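 Further: 0% = growth equal to vehicle treated cultures.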 The note with it: S. cerevisiae cln2 rad14 strain, at 50.0 µM, hits give high values. In outline:
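Growth of compound-exposed yeast (cln2 rad14 genotype) measured and expressed as inhibition relative to vehicle.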

Assay [5] can be described thus: NCI Yeast Anticancer Drug Screen. Data for the mlh1 rad18 strain (AID 175). The note with it: S. cerevisiae mlh1 rad18 strain growth inhibition; at 50.0 µM; hits give high values. In outline: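 In this whole-cell yeast screen, a strain with altered DNA damage repair is challenged with compound, and its growth is measured against matched vehicle-treated controls.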

The nature of assay [6]: NCI Yeast Anticancer Drug Screen. Data for the bub3 strain (AID 167). Conditions: S. cerevisiae bub3 mutant strain, at 50.0 µM, hits give high values. In outline: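 Inhibition values come from growth of compound-treated mutant yeast normalised to vehicle-treated controls.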

Molecules are shown by their SMILES. The panel holds about 79,000 compounds, 15% with a hit somewhere; the sample as a whole holds those more often. Unmarked numbers belong to inactive results. Active and inactive are the calls of the source. No stated cut-off is given here; in the data, active means growth inhibition above about 70%; inactive means the rest.

As for `COc1cc([C@@H]2OC[C@@H]3C(c4cc(OC)c5c(c4)OCO5)OC[C@@H]32)cc(OC)c1OC` (stereo partly specified), the growth inhibition in assay [1] was 23.8%; in assay [2], -4.5%; in assay [3], 26.6%; in assay [4], 31.1%; in assay [5], -40.8%.
For `COc1ccc(O)c(/C=N\N=C\c2cc(OC)ccc2O)c1`, the growth inhibition in assay [1] is -1.25%; in assay [2], -1.15%; in assay [3], -2.3%; in assay [4], -22.5%; in assay [5], -2.8%.
The corresponding values for `Cc1cc(=O)oc2c(C)c3oc4c(c3cc12)CN(C)CC4` are 26.9%, 10.9%, 25.4%, 20% and 25.8%.
Regarding `CCOC(=O)C1CCN(S(=O)(=O)c2ccccc2)CC1`, the growth inhibition in assay [1] is 3.4%; in assay [2] it was -7.3%; in assay [3] it was 11.8%; in assay [4] it was -38.1%; in assay [5], -6.15%.
In the same order, the values of `COc1ccc2nc3cc(Cl)ccc3c(NCCCNCCCNc3c4ccc(Cl)cc4nc4ccc(OC)cc34)c2c1` are -10.3%, -16.5%, -9.1%, 3.5% and -23.1%.
In the case of `CC(=O)N(C)c1ccc(N)cc1`, the growth inhibition in assay [1] was 33.5%; in assay [2], 25.2%; in assay [3], 24.9%; in assay [4] it was -2.35%; in assay [5], 36.5%.
For the molecule `CC(CN(C)C)Oc1ccc2c(c1)C(=O)C(C)C2` (stereo unspecified), the growth inhibition in assay [1] was -25.6%; in assay [2] it was -5.25%; in assay [3], 4.85%; in assay [4], -28.9%; in assay [5], -22.6%.
Regarding `C[n+]1c2ccccc2c(CNC(CCC(N)=O)C(=O)O)c2ccccc21` (stereo unspecified), the growth inhibition in assay [1] is 83.3% (active); in assay [2], 87.4% (active); in assay [3], 80.6% (active); in assay [4] it was 61.8%; in assay [5] it was 87.8% (active).
As for `CCOc1ccc(C(C)(CC)c2cc3c(cc2OC)OCO3)cc1` (stereo unspecified), the growth inhibition in assay [1] was -18.9%; in assay [2], -14.3%; in assay [3], -23.3%; in assay [4] it was 3.55%; in assay [5], 3.85%.
In the same order, the values of `O=C(O)CCCC[P+](c1ccccc1)(c1ccccc1)c1ccccc1` are 21.1%, 7.8%, 13.5%, 7.5% and 27.8%.
The corresponding values for `FC(F)(F)C(c1ccc(Cl)cc1)c1ccc(Cl)cc1` are 42.6%, 28.8%, 40.6%, 34.5% and 30.6%.
The corresponding values for `Cc1ccc(/C(C#N)=C/c2cccc([N+](=O)[O-])c2)cc1` are -3.1%, -30.2%, -32%, 24.4% and -4.15%.
With `N#CCCn1nc(SCc2ccccc2)c(=O)[nH]c1=O`, the growth inhibition in assay [1] was -2.6%; in assay [2], 0.3%; in assay [3], 7.65%; in assay [4] it was 6.3%; in assay [5], 7.85%.
On to `Cc1cc(CC(N)C(=O)O)ccc1O` (stereo unspecified), for which the growth inhibition in assay [1] was -0.65%; in assay [2], 7.05%; in assay [3] it was -6%; in assay [4], -6.85%; in assay [5] it was -16.6%.
In the same order, the values of `CCCCCCCCCCCCCCCCCC(=O)OCC1CO1` (stereo unspecified) are 23.2%, 10.3%, 21.6%, 13.2% and 21.1%.
In the case of `CSc1ccc(Nc2ncnc(N)n2)cc1`, the growth inhibition was 19.9% in assay [1]; 5.6% in assay [2]; 8.6% in assay [3]; -1.4% in assay [4]; 8.8% in assay [6]; 14.6% in assay [5].
Turning to `Nc1ccc(S(=O)(=O)n2c(=O)oc3cc(Cl)ccc32)cc1`, the growth inhibition in assay [1] is 0.75%; in assay [2], 5.75%; in assay [3], 8.9%; in assay [4], -6.7%; in assay [5], 19.8%.
For the molecule `Brc1cc(Br)cc(-c2nnc(-c3ccc4ccccc4c3)o2)c1`, the growth inhibition in assay [1] was -3.5%; in assay [2], -20.8%; in assay [3], -2.45%; in assay [4], 3.25%; in assay [6], 3%; in assay [5], 4.55%.
On to `CCCCCCCCC(=O)OCC(=O)c1ccc(-c2ccccc2)cc1`, for which the growth inhibition was 10.8% in assay [1]; -15.3% in assay [2]; 3.35% in assay [3]; -7.85% in assay [4]; 3.65% in assay [5].
As for `CC(C)CC(=O)OC1=C(O)C(=O)C(OC(=O)CC(C)C)=C(O)C1=O`, the growth inhibition in assay [1] is -5.45%; in assay [2], -13.7%; in assay [3], 2.1%; in assay [4], -62.4%; in assay [5], 5.65%.
With `Cc1cc(C)c(S(=O)(=O)ONC(=O)OC(C)(C)C)c(C)c1`, the growth inhibition was 11.8% in assay [1]; -3.9% in assay [2]; -4% in assay [3]; 4.9% in assay [4]; -8.1% in assay [5].
Take `C[C@H]1C(=O)CCC2[C@]3(C)CCC4(CO)[C@@H]5CC(C)(C)C(=O)C[C@]5(C)CC[C@]4(C)C3CC[C@@]21C` (stereo partly specified): the growth inhibition in assay [1] was -26.5%; in assay [2] it was -25.6%; in assay [3], -28.1%; in assay [4], 3.35%; in assay [5], 0.4%.
For the molecule `CC(C)CC(NC(=O)OC(C)(C)C)C(=O)NC(Cc1c[nH]c2ccccc12)C(=O)NN` (stereo unspecified), the growth inhibition in assay [1] is 37.8%; in assay [2], 14.2%; in assay [3] it was 29.4%; in assay [4] it was 32.3%; in assay [6], 0.75%; in assay [5], 27.7%.
Consider `O=c1[nH]c2cc([N+](=O)[O-])ccc2nc1/C=C(\O)c1ccccc1`, for which the growth inhibition in assay [1] was -21.2%; in assay [2], -18.4%; in assay [3], -14.3%; in assay [4] it was -3.7%; in assay [5], 3.3%.
In the same order, the values of `O=C(O)CSCC(=O)c1ccccc1` are -2.1%, -16.4%, -43.2%, -29.1% and -16.6%.
The corresponding values for `COc1cc(C=Nc2cc(Cl)c(N=O)c(Cl)c2)ccc1N(CCCCl)CCCCl` are 33.4%, -13%, 40.8%, -15.8% and 12.3%.
On to `CCOc1ccc(Nc2nc(C)c(C(=O)CC(=O)C(=O)Nc3ccc(C(C)C)cc3C(C)C)s2)cc1`, for which the growth inhibition is -31.2% in assay [1]; 10.1% in assay [2]; 5.45% in assay [3]; -14.8% in assay [4]; -38.4% in assay [5].
For the molecule `CCn1c2ccc([N+](=O)[O-])cc2c2c([N+](=O)[O-])c(NC=O)ccc21`, the growth inhibition in assay [1] was 12.2%; in assay [2], 15.2%; in assay [3], -4.55%; in assay [4], 17.6%; in assay [6], 13.8%; in assay [5], 28.2%.
Take `C1=NN=C2C=C3CCc4ccccc4C3CC12` (stereo unspecified): the growth inhibition is 7.45% in assay [1]; 7.25% in assay [2]; -1.2% in assay [3]; -16.9% in assay [4]; 18.6% in assay [5].
The corresponding values for `CCOC(=O)c1c(-c2ccccc2)n2c3c(cccc13)CC2` are 6.85%, -5.2%, -6.05%, 6.15% and 27.5%.
In the same order, the values of `CCOC(=O)CCCCCC(C(=O)OCC)c1nc2ccccc2[nH]c1=O` (stereo unspecified) are -14.4%, 0.4%, 10.9%, -5.1% and 8.55%.
As for `COc1ccc(-c2c([O-])oc(-c3ccccc3)[n+]2C)cc1`, the growth inhibition in assay [1] is 17.8%; in assay [2] it was -18.4%; in assay [3], -6.2%; in assay [4], 7.3%; in assay [5], -4.1%.
In the same order, the values of `Cc1cc(N(CCC#N)S(=O)(=O)c2ccccc2)ccc1/C=C1\N=C(c2ccc(Cl)cc2)OC1=O` are -4.5%, 6.9%, 7.8%, -18.6% and 17.4%.
For the molecule `CCCCNC(=O)/N=C/c1c(O)c2ccccc2oc1=O`, the growth inhibition was 7.9% in assay [1]; -10.1% in assay [2]; -13.4% in assay [3]; -1.5% in assay [4]; -16.6% in assay [5].
Regarding `CC(C)(C)C(=O)Oc1ccc[nH]c1=O`, the growth inhibition in assay [1] was 23.4%; in assay [2] it was -13.9%; in assay [3], 2.35%; in assay [4], -27.6%; in assay [5], -2.1%.
Turning to `CCOc1ccc2[nH]c(C)c(CC(=O)O)c2c1`, the growth inhibition in assay [1] is -3.7%; in assay [2], -9.25%; in assay [3] it was -13.5%; in assay [4], -16.4%; in assay [5], -7.2%.
For `CCCCN(CCCC)CCC(O)c1cc(C(F)(F)F)nc2c(C(F)(F)F)cccc12` (stereo unspecified), the growth inhibition in assay [1] is -0.6%; in assay [2], 25.7%; in assay [3], 0.45%; in assay [4], 49.2%; in assay [6], 13.3%; in assay [5], 41.1%.
`CNC(=O)c1nnn(Cc2ccc(OC)cc2)c1Cl`: the growth inhibition in assay [1] was -8.05%; in assay [2] it was -8.9%; in assay [3], -14.7%; in assay [4], -69%; in assay [5] it was -8.15%.
The corresponding values for `O=[N+]([O-])c1ccc(SN2CCCCC2CC2CCCCC2)c([N+](=O)[O-])c1` (stereo unspecified) are 19.9%, -4.6%, -18.9%, -2.25% and 3.1%.
Consider `CC1(C)CN(CCO)C(C)(C)CN1`, for which the growth inhibition was 30.6% in assay [1]; 16.3% in assay [2]; 14.9% in assay [3]; 15.8% in assay [4]; 2.5% in assay [5].
Turning to `O=S(=O)(O)c1cc(N=Nc2cc(S(=O)(=O)O)c3cccnc3c2O)ccc1/C=C/c1ccc(N=Nc2cc(S(=O)(=O)O)c3cccnc3c2O)cc1S(=O)(=O)O.[Cu+2].[Na+]`, in assay [4], the growth inhibition is 25%.
Turning to `COCCNC(=O)C(C)O` (stereo unspecified), the growth inhibition is 1.7% in assay [1]; 3.95% in assay [2]; 19.2% in assay [4]; 17.1% in assay [6]; 6.15% in assay [5].
In the same order, the values of `O=C(Nc1ccc(F)cc1)C(=O)C(C1OC(=O)c2ccccc21)[N+](=O)[O-]` (stereo unspecified) are 14.9%, 6.15%, 14.1%, 10.8% and 15.8%.
`CC(C)=CCC\C(C)=C/C=C/C(C)=C\C=C\C(C)=C/C=C/C=C(C)\C=C\C=C(C)/C=C/C=C(/C)CCC=C(C)C`: the growth inhibition is 7.15% in assay [1]; -30.8% in assay [2]; 30.9% in assay [4]; -30.6% in assay [6]; 20.2% in assay [5].
In the same order, the values of `Cc1cc2nc3c(N)ccc(N)c3nc2cc1N` are 5.2%, 4.3%, -17.6%, -29.1% and -7.7%.
Turning to `O=c1oc2nc(-c3ccccc3)[nH]c(=O)c2c2c1CCCC2`, the growth inhibition in assay [1] was -8.5%; in assay [2], -7.15%; in assay [4] it was 9.3%; in assay [6], -17.9%; in assay [5], 19.9%.
The corresponding values for `CCCCS(=O)(=O)Nc1cccc(C(=O)O)c1` are 2.85%, -9.1%, -17.4%, 39.8% and -7.15%.
